Several values for one entry are separate records, joined by “and”; a condition that tells them apart may be missing. Equal entries are not always repeated. This is part of a sample that, as a whole, favours compounds with a hit. Of some 83,000 tested, about 20% had one in any assay.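 Plates (96-well) were seeded with cells, treated with compound at one concentration, and incubated for 48 hours before percent growth was determined.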 Unmarked numbers belong to inactive results. Activity calls are given as the source filed them. Rule for the calls: active = growth percent below 10; inactive = the rest.

The subject of the assay is MDA-MB-468 breast. Nature of the assay: NCI-60 one-dose screen, 48 h (100 = growth as untreated, 0 = no growth, -100 = all killed). To be noted: 10 µM unless noted.
`CC(=O)Oc1ccc(OC(C)=O)c2ccccc12`: the growth is -53.2% (active).

Take `Cc1ccc(NS(=O)(=O)c2ccc(C)cc2)cc1`: the growth was 94.4% and 87.3%.

Take `COc1ccc(OC)c(/C=C2\COc3ccc(O)cc3C2=O)c1`: the growth was 82.7%.

With `CC1=C(C(=O)OCc2ccccc2)C(c2ccc3c(c2)OCO3)n2c(nc3ccccc32)N1` (stereo not drawn), the growth was 15.8%.

As to `CSc1ccc(C(=NNS(=O)(=O)c2ccc(C)cc2)c2ccc(Cl)cc2)cc1`, the growth is 112%.

For `COc1ccc2c(c1)OC(N(C(C)=O)C(C)=O)=C(C#N)C2c1ccc(F)cc1` (stereo not drawn), the growth was -36.1% (active).

Take `CN1CCN(Cc2ccc(NC(=O)c3cncc(C#Cc4cnc(N)c5ccc(F)cc45)c3)cc2C(F)(F)F)CC1`: the growth is -34.4% (active).

Consider `CC1=C(SCC(=O)OCCCCCC(C)C)C(=O)c2ccccc2C1=O`, for which the growth is 65.5%.

Take `COc1ccc(Oc2c(I)cc(CC(NC(C)=O)C(=O)O)cc2I)cc1` (stereo not drawn): the growth is 75.8%.

Regarding `Cc1ccc(S(=O)(=O)OC[C@@]2(C)CC[C@]3(C)CC[C@]4(C)C(=C3C2)C=C[C@@H]2[C@@]3(C)CCCNC(C)(C)[C@@H]3CC[C@]24C)cc1`, the growth was -88.5% (active).

Turning to `COc1ccc2[nH]cc(-c3nc(-c4c[nH]c5ccncc45)cs3)c2c1`, the growth is -33.9% (active).

As to `COc1ccc(-c2nc3sccn3c2/C=C/C(=O)c2cc(OC)c(OC)c(OC)c2)cc1`, the growth is 53.6%.

Take `COC(=O)Nc1ccc2ccc3c(NC(=O)OC)ccc4ccc1c2c43` (tested in a mixture with another compound): the growth was 40.9%.

For the origin of these results see PubChem BioAssay (NCI).
